Test results reported in PubChem BioAssay (Tox21).
“And” between values parts separate entries of the source, which are not always exact repeats. Equal values may be shown once. Results filed as inconclusive are left out. The source made the active and inactive calls. Unless noted, calls come from the whole dose curve; as a rule, active = well fitted curve in the direction sought with a large enough effect in the repeat runs; inconclusive = weak or mixed curves; inactive = no such curve, though single readings can be large; an effect the other way counts as inactive or inconclusive.

Experiments:
[1] = qHTS assay to identify small molecule agonists of the NFkB signaling pathway - cell viability counter screen (AID 1159515; calls by dose curve; note: nearly all actives have a fitted effect of over 55% in size; note: potency is the fitted concentration of half-maximal effect)
Summary of the method: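 5 hr compound treatment of NFkB-bla ME-180 cells (2,000/well, seeded overnight beforehand), followed by reporter substrate for 1.5 hr. CellTiter-Glo added afterward; luminescence after 30 min RT.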

[2] = qHTS assay to identify small molecule antagonists of the retinoid-related orphan receptor gamma (ROR-gamma) signaling pathway - cell viability counter screen (AID 1159520); note: nearly all actives have a fitted effect of over 50% in size; note: potency is the fitted concentration of half-maximal effect
Summary of the method: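 Cytotoxicity was read from cellular ATP (CellTiter-Glo luminescence) after 16 hr at 37 C with 1 uM doxycycline induction. The inducer was added 2 hr after compound transfer to Tet-on ROR gamma CHO cells.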

[3] = target: Nuclear receptor ROR-gamma (Homo sapiens) (UniProt P51449); assay: qHTS assay to identify small molecule antagonists of the retinoid-related orphan receptor gamma (ROR-gamma) signaling pathway (AID 1159521; note: nearly all actives have a fitted effect of over 50% in size; note: potency is the fitted concentration of half-maximal effect)
Summary of the method: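 Decreased RORE-driven luciferase luminescence indicates antagonism. Tet-on RORγ CHO cells received compound, then 1 uM final doxycycline 2 h later; signal read after 16 h incubation.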

[4] = qHTS assay to identify small molecule agonists of the AP-1 signaling pathway - cell viability counter screen (AID 1159525; calls by dose curve; note: nearly all actives have a fitted effect of over 55% in size; note: potency is the fitted concentration of half-maximal effect)
Summary of the method: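 Luminescent ATP readout (Cell Titer Glo, 30 min RT), normalised to DMSO and tetra n-octyl ammonium bromide controls. Cells were ME-180 AP-1-bla in 0.5% dialyzed FBS Opti-MEM, with a 5 h, 37 °C compound exposure.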

[5] = qHTS assay to identify small molecule agonists of the AP-1 signaling pathway (AID 1159526; calls by dose curve)
[6] = target: Retinoic acid receptor RXR-alpha (Homo sapiens) (UniProt P19793); assay: qHTS assay to identify small molecule agonists of the RXR signaling pathway (AID 1159527; calls by dose curve; note: nearly all actives have a fitted effect of over 35% in size)
Chain of Retinoic acid receptor RXR-alpha (Homo sapiens) (P19793 whole entry, looked up): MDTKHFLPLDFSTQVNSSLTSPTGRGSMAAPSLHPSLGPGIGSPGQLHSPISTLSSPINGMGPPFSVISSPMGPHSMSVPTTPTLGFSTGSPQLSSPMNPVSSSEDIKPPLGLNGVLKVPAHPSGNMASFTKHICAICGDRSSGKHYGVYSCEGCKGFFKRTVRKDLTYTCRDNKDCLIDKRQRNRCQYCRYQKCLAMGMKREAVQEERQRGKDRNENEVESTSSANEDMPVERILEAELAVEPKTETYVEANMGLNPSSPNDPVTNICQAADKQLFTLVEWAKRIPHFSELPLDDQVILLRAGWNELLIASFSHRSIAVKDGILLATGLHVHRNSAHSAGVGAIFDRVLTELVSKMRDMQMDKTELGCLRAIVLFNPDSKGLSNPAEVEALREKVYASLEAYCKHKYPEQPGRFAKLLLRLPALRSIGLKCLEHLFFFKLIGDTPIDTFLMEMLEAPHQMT
Summary of the method: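 16 hr incubation of compound-treated RXR-alpha-UAS-bla HEK 293T cells (2% charcoal-stripped FBS, 37 C) preceded a 2 hr room-temperature LiveBLAzer FRET substrate step and blue/green fluorescence measurement.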

[7] = qHTS assay to identify small molecule agonists of the RXR signaling pathway - cell viability counter screen (AID 1159529); note: nearly all actives have a fitted effect of over 50% in size; note: potency is the fitted concentration of half-maximal effect
Summary of the method: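 In this parallel viability measure, GeneBLAzer RXR-alpha HEK 293T cells (2% charcoal-stripped FBS) were given a 5 hr preincubation, treated with compounds 16 hr at 37 C, and read by CellTiter-Glo luminescence.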

[8] = qHTS assay to identify small molecule antagonists of the retinoid acid receptor (RAR) signaling pathway - cell viability counter screen (AID 1159551); note: nearly all actives have a fitted effect of over 35% in size; note: potency is the fitted concentration of half-maximal effect
Summary of the method: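 Seed C3RL4 cells; next day add compound, then retinol to 1 uM final; incubate 6 h at 37 C; add CellTiter-Glo; read luminescence after 30 min at RT.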

[9] = qHTS assay to identify small molecule antagonists of the retinoic acid receptor (RAR) signaling pathway (AID 1159552; note: nearly all actives have a fitted effect of over 50% in size; note: potency is the fitted concentration of half-maximal effect)
Summary of the method: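 C3RL4 RARE-luc cells, overnight plating; retinol 1 uM final added right after compound; 6 hr 37 C; luciferase read at 30 min RT.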

[10] = qHTS assay to identify small molecule antagonists of the estrogen related receptor (ERR) signaling pathway from Tox21 library - cell viability counter screen (AID 1224834); note: nearly all actives have a fitted effect of over 30% in size; note: potency is the fitted concentration of half-maximal effect
Summary of the method: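 CellTiter-Fluor fluorescence measured; ERR cells; 17.5 h compound incubation at 37 C; 30 min reagent step.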

[11] = target: Luciferin 4-monooxygenase (Photinus pyralis) (UniProt P08659); assay: qHTS assay to identify small molecule inhibitors of firefly luciferase (AID 1224835); note: nearly all actives have a fitted effect of over 25% in size; note: potency is the fitted concentration of half-maximal effect
Chain of Luciferin 4-monooxygenase (Photinus pyralis) (P08659 whole entry, looked up): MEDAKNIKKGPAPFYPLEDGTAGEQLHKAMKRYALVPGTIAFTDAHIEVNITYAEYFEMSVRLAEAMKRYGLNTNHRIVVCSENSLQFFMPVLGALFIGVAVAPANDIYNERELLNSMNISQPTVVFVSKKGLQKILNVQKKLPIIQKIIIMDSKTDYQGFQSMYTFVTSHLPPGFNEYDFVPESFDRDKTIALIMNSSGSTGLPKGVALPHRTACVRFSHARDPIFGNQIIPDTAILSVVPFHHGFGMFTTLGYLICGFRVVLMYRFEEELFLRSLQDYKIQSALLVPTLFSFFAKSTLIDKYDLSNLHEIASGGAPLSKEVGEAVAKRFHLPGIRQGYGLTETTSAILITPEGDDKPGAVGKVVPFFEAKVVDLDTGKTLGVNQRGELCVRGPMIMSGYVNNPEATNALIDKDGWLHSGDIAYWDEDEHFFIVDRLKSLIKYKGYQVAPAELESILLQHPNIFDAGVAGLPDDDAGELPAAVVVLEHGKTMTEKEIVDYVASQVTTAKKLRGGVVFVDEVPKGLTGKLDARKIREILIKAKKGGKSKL
Summary of the method: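 Inhibition of purified Photinus luciferase is measured by luminescence. Substrate levels (D-luciferin, ATP) sit at their KM values. Each compound is tested in a concentration series.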

[12] = qHTS assay to identify small molecule agonists of the endoplasmic reticulum stress response signaling pathway - cell viability counter screen (AID 1159517; calls by dose curve; note: nearly all actives have a fitted effect of over 50% in size; note: potency is the fitted concentration of half-maximal effect)
Summary of the method: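 Cells, HeLa ESRE-bla; density, 1,500/well; dosing, 5 hr at 37 C, 5% CO2; readout, CellTiter-Glo luminescence after 30 min RT.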

[13] = qHTS assay to identify small molecule agonists of the retinoic acid receptor (RAR) signaling pathway (AID 1159553)
Summary of the method: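 Activation of retinol signaling was monitored via a RARE luciferase reporter in C3RL4 cells. After 6 hr compound treatment at 37 C, detection reagent was added for 30 min at room temperature before luminescence reading.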

[14] = qHTS assay to identify small molecule antagonists of the estrogen related receptor (ERR) signaling pathway - cell viability counter screen (AID 1224818);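 note: series mostly up to about 46 µM; viability measured after 17.5 h of compound exposure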
Summary of the method: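 In the same ERR cell assay, compound-treated wells (17.5 h, 37 C) were multiplexed with a fluorogenic viability reagent, CellTiter-Fluor, read after 30 min to flag cytotoxic substances.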

[15] = qHTS assay to identify small molecule agonists of the estrogen related receptor (ERR) signaling pathway (AID 1224820)
Summary of the method: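 ERR reporter cells (NTP line) plated 2,000/well, incubated 6 h at 37 C/5% CO2, then pinned with compounds in DMSO and held 18 h at 37 C. One-Glo added; luminescence read after 30 min at room temperature.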

[16] = qHTS assay to identify small molecule antagonists of the estrogen related receptor signaling pathway with the pleiotropic PPARgamma coactivator (PGC) cell viability counter screen (AID 1224822; note: series mostly up to about 46 µM)
Summary of the method: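 Compounds in DMSO, with positive and negative controls, were applied to PGC/ERR cells (2,000/well) and left 17.5 h at 37 C before CellTiter-Fluor detection.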

[17] = qHTS assay to identify small molecule agonists of the estrogen related receptor signaling pathway with the pleiotropic PPARgamma coactivator (PGC) (AID 1224823)
Summary of the method: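 PGC/ERR reporter cells were seeded, rested 6 h at 37 C/5% CO2, then exposed to compounds in DMSO by pin transfer for 18 h at 37 C. Luciferase activity was read as luminescence after One-Glo reagent and 30 min at room temperature.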

Measured: Potency

COc1ccc(OC)c(CC(C)N)c1 (stereo not given)
not listed: [12] | [13] | [14] | [15] | [16] | [17]
inactive: all other assays above

CN(C)C(=S)S
active: [1] 15.5 µM | [2] 6.11 µM | [4] 38.9 µM | [7] 1.22 µM and 43.6 µM | [10] 9.89 µM and 3.83 µM and 13.7 µM
inactive: [12]

CCOC(=O)OC1=C(c2cc(C)ccc2C)C(=O)NC12CCC(OC)CC2 (stereo not given)
inactive: [1] | [2] | [3] | [4] | [5] | [8] | [13] | [10] | [11]
active: [9] 43.2 µM

c1ccc2cc3c(cc2c1)-c1cccc2cccc-3c12
inactive: [1] | [12] | [2] | [7] | [8] | [9] | [10] | [11]

CC(C)[C@H](C(=O)OC(C#N)c1cccc(Oc2ccccc2)c1)c1ccc(OC(F)F)cc1 (stereo not given in full)
not listed: [3] | [5] | [13] | [14] | [15] | [16] | [17]
inactive: all other assays above

CCCCCCCCCCCCCCCCCCn1cc[n+](C)c1
active: [1] 48.7 µM | [2] 60.8 µM | [3] 3.05 µM | [7] 10.9 µM | [8] 48.3 µM | [9] 21.6 µM | [10] 27.1 µM
inactive: [4] | [5] | [11]

CCC[CH2][Sn]([CH2]CCC)([CH2]CCC)[O]C(=O)c1ccccc1
active: [1] 0.436 µM | [12] 4.9 µM | [2] 0.686 µM | [7] 1.23 µM | [8] 4.86 µM | [9] 0.686 µM | [10] 2.17 µM | [11] 35.6 µM

O=C(CCl)Nc1ccccc1
inactive: [1] | [12] | [7] | [11]
active: [2] 27.3 µM | [3] 21.7 µM | [10] 30.6 µM

CC1(C)C(/C=C(\Cl)C(F)(F)F)C1C(=O)OC(C#N)c1cccc(Oc2ccccc2)c1 (stereo not given)
inactive: [1] | [12] | [2] | [5] | [7] | [8] | [10] | [11]

Fc1cccc(Cl)c1CCl
not listed: [7] | [12] | [13] | [14] | [15] | [16] | [17]
inactive: all other assays above

[Hg+2].[I-].[I-]
active: [1] 7.76 µM | [12] 49 µM | [2] 2.17 µM | [7] 3.89 µM | [8] 10.9 µM | [10] 6.86 µM | [11] 4.48 µM

CCCCOCN(C(=O)CCl)c1c(CC)cccc1CC
inactive: [1] | [12] | [2] | [4] | [8] | [11]

CC1(C)[C@H](C(=O)O[C@H](C#N)c2cccc(Oc3ccccc3)c2)[C@@H]1/C=C(\Cl)C(F)(F)F
inactive: [1] | [12] | [2] | [4] | [5] | [7] | [8] | [10] | [11]

Cc1cc(N=Nc2ccccc2C)ccc1N
active: [7] 54.9 µM and 43.6 µM | [10] 27.3 µM | [11] 5.64 µM and 6.33 µM
inactive: [1] | [12] | [3] | [9]

O=c1oc2ccccc2c(O)c1Cc1c(O)c2ccccc2oc1=O
inactive: [1] | [12] | [4] | [6] | [8] | [9] | [10]
active: [3] 7.5 µM

COP(=S)(OC)Oc1cc(Cl)c(Br)cc1Cl
inactive: [1] | [12] | [4] | [5] | [8] | [9] | [13] | [10]
active: [3] 68.6 µM

C[C@@H]1CC[C@@]2(OC1)O[C@H]1[C@@H](O)[C@H]3[C@@H]4CC[C@H]5C[C@@H](O[C@@H]6O[C@H](CO)[C@H](O[C@@H]7O[C@H](CO)[C@@H](O)[C@H](O[C@@H]8OC[C@@H](O)[C@H](O)[C@H]8O)[C@H]7O[C@@H]7O[C@H](CO)[C@@H](O)[C@H](O[C@@H]8O[C@H](CO)[C@@H](O)[C@H](O)[C@H]8O)[C@H]7O)[C@H](O)[C@H]6O)[C@H](O)C[C@]5(C)[C@H]4CC[C@]3(C)[C@H]1[C@@H]2C
inactive: [11]
active: [1] 9.25 µM | [12] 7.34 µM | [2] 10.3 µM | [7] 4.13 µM | [8] 25.8 µM | [9] 20.5 µM | [10] 20.5 µM

CCCOCC(=Nc1ccc(Cl)cc1C(F)(F)F)n1ccnc1
inactive: [6] | [13] | [11]
active: [1] 30.9 µM | [2] 61.1 µM | [10] 54.4 µM

C=CCC1=C(C)C(OC(=O)C2C(C=C(C)C)C2(C)C)CC1=O (stereo not given)
inactive: [14] | [15] | [16] | [17] | [11]
active: [1] 58.3 µM | [2] 61.1 µM | [3] 32.5 µM | [7] 58.3 µM | [9] 61.1 µM

CC[C@H](C)[C@H]1O[C@]2(C=C[C@@H]1C)C[C@@H]1C[C@@H](C/C=C(\C)[C@@H](O[C@H]3C[C@H](OC)[C@@H](O[C@H]4C[C@H](OC)[C@@H](O)[C@H](C)O4)[C@H](C)O3)[C@@H](C)/C=C/C=C3\CO[C@@H]4[C@H](O)C(C)=C[C@@H](C(=O)O1)[C@]34O)O2
active: [1] 28.9 µM | [2] 25.6 µM | [4] 23 µM | [7] 16.3 µM | [9] 32.2 µM | [10] 16.1 µM
inactive: [11]
